# This is part of a sample that, as a whole, favours compounds with a hit. Of some 79,000 tested, about 15% had one in any assay. Unmarked numbers belong to inactive results. Active and inactive are the calls of the source. Rule as the data show it: active = growth inhibition above about 70%; inactive = the rest.
# Experiments:
# [1] = NCI Yeast Anticancer Drug Screen. Data for the rad52 strain (AID 147);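 also: 0% = growth of vehicle-treated control cultures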; settings: S. cerevisiae rad52 mutant growth inhibition, active compounds read high
# Method in brief: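 Compounds are applied to a genetically defined yeast strain lacking normal DNA damage repair, and inhibition of growth is expressed relative to cultures given vehicle only.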
# [2] = NCI Yeast Anticancer Drug Screen. Data for the wt1 strain (AID 149);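 also: 0% = growth of vehicle-treated wt1 cultures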; settings: S. cerevisiae wt1 strain (SPY 50644) growth inhibition, active compounds read high
# Method in brief: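 Yeast wt1 strain exposed to compounds; growth inhibition measured relative to vehicle-treated controls.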
# [3] = NCI Yeast Anticancer Drug Screen. Data for the rad50EPP+ strain (AID 151);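 also: 0% = growth of vehicle-treated control cultures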; settings: S. cerevisiae rad50 mutant strain, active compounds read high
# Method in brief: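 Compounds were applied to the rad50EPP+ yeast strain, which bears a defined DNA repair alteration, and growth inhibition was determined relative to vehicle-treated cultures.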
# [4] = NCI Yeast Anticancer Drug Screen. Data for the mgt1 strain (AID 153); settings: S. cerevisiae mgt1 mutant growth inhibition, active compounds read high
# Method in brief: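 Strain: mgt1 yeast, one of a set carrying defined DNA damage repair or cell cycle control alterations. Compound-treated growth compared with vehicle.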
# [5] = NCI Yeast Anticancer Drug Screen. Data for the rad50 strain (AID 155);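 also: 0% = growth of vehicle-only cultures of the same strain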; settings: S. cerevisiae rad50 strain growth inhibition, active compounds read high
# Method in brief: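 Yeast carrying a defined DNA repair defect were exposed to test compounds, and growth was compared with vehicle-treated controls to give percent inhibition.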
# [6] = NCI Yeast Anticancer Drug Screen. Data for the mec2-1 strain (AID 157); settings: S. cerevisiae mec2-1 strain, active compounds read high
# Method in brief: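 Strain: mec2-1 (DNA repair/cell cycle alteration). Compound exposure, then growth measured; inhibition expressed relative to vehicle.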
# [7] = NCI Yeast Anticancer Drug Screen. Data for the rad14 strain (AID 159);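 also: 0% = growth of vehicle-treated control cultures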; settings: S. cerevisiae rad14 strain growth inhibition, active compounds read high
# Method in brief: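 Yeast cells carrying a defined DNA-repair defect were exposed to compounds, and growth inhibition was calculated relative to vehicle-treated control cultures.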
# [8] = NCI Yeast Anticancer Drug Screen. Data for the sgs1 mgt1 strain (AID 161);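 also: 0% = growth of cultures given vehicle only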; settings: S. cerevisiae sgs1 mgt1 strain, active compounds read high
# Method in brief: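 Test agents were incubated with a DNA-repair-mutant yeast strain. Growth was then read and compared against vehicle-treated controls.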
# [9] = NCI Yeast Anticancer Drug Screen. Data for the CLN2oe strain (AID 163);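 also: 0% = growth of vehicle-only control cultures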; settings: S. cerevisiae CLN2oe strain, active compounds read high
# Method in brief: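 Growth of a genetically modified yeast strain is measured after compound exposure and compared with cultures given vehicle alone.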
# [10] = NCI Yeast Anticancer Drug Screen. Data for the cln2 rad14 strain (AID 165);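 also: 0% = growth equal to vehicle treated cultures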; settings: S. cerevisiae cln2 rad14 strain, active compounds read high
# Method in brief: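 Compounds are applied to the cln2 rad14 yeast strain, and growth is then compared with that of vehicle-treated cultures to give inhibition.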
# [11] = NCI Yeast Anticancer Drug Screen. Data for the bub3 strain (AID 167); settings: S. cerevisiae bub3 mutant strain, active compounds read high
# Method in brief: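 Compounds were applied to a genetically altered yeast strain carrying a cell-cycle control defect. Growth inhibition was scored against vehicle-treated controls.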
# [12] = NCI Yeast Anticancer Drug Screen. Data for the wt2 strain (AID 169);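 also: 0% = growth of vehicle-treated yeast cultures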; settings: S. cerevisiae wt2 strain growth inhibition, active compounds read high
# Method in brief: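 This strain belongs to a panel of yeast strains with defined genetic alterations in DNA damage repair or cell cycle control. Compounds are applied, and growth inhibition is measured against vehicle-treated cultures.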
# [13] = NCI Yeast Anticancer Drug Screen. Data for the mlh1 strain (AID 171);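 also: 0% = growth of vehicle-treated control cultures of the same strain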; settings: S. cerevisiae mlh1 strain growth inhibition, active compounds read high
# Method in brief: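 Growth of the mutant yeast strain after compound exposure, expressed as inhibition relative to vehicle-only controls.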
# [14] = NCI Yeast Anticancer Drug Screen. Data for the sgs1 strain (AID 173);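 also: 0% = growth of vehicle-only control cultures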; settings: S. cerevisiae sgs1 mutant, active compounds read high
# Method in brief: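 Growth of a yeast strain bearing a defined genetic alteration is measured after compound treatment. Inhibition is expressed relative to vehicle-only controls.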
# [15] = NCI Yeast Anticancer Drug Screen. Data for the mlh1 rad18 strain (AID 175); settings: S. cerevisiae mlh1 rad18 strain growth inhibition, active compounds read high
# Method in brief: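 Read-out is yeast growth inhibition, calculated against vehicle-only controls. The compound was applied to a strain engineered with DNA damage repair alterations.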
# [16] = NCI Yeast Anticancer Drug Screen. Data for the rad18 strain (AID 177); settings: S. cerevisiae rad18 mutant growth inhibition, active compounds read high
# Method in brief: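 Growth of the mutant yeast strain after compound exposure, normalised to vehicle-only cultures.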
# [17] = at 5.0 µM (retest, dose inferred, filed as 0.5)
# [18] = at 50.0 µM (retest, dose inferred, filed as 5.0)
structure (smiles),measurement,setting,value
C[C@@H]1C[C@H]2[C@@H]3CCC4=CC(=O)C=C[C@]4(C)[C@@]3(Cl)[C@@H](Cl)C[C@]2(C)[C@@]1(O)C(=O)COP(=O)(O)O,growth inhibition,[1]; at 1.2 µM,-1%
same,growth inhibition,[1]; at 3.7 µM,-3%
same,growth inhibition,[1]; at 11.0 µM,6%
same,growth inhibition,[1]; at 33.0 µM,1%
same,growth inhibition,[1]; at 100.0 µM,3%
same,growth inhibition,[2]; at 1.2 µM,1%
same,growth inhibition,[2]; at 3.7 µM,-2%
same,growth inhibition,[2]; at 11.0 µM,-3%
same,growth inhibition,[2]; at 33.0 µM,-4%
same,growth inhibition,[2]; at 100.0 µM,-2%
same,growth inhibition,[3]; at 1.2 µM,-3%
same,growth inhibition,[3]; at 3.7 µM,-8%
same,growth inhibition,[3]; at 11.0 µM,-3%
same,growth inhibition,[3]; at 33.0 µM,3%
same,growth inhibition,[3]; at 100.0 µM,5%
same,growth inhibition,[4]; at 1.2 µM,11%
same,growth inhibition,[4]; at 3.7 µM,5%
same,growth inhibition,[4]; at 11.0 µM,3%
same,growth inhibition,[4]; at 33.0 µM,8%
same,growth inhibition,[4]; at 100.0 µM,2%
same,growth inhibition,[5]; at 1.2 µM,4%
same,growth inhibition,[5]; at 3.7 µM,-10%
same,growth inhibition,[5]; [17],2%
same,growth inhibition,[5]; at 11.0 µM,3%
same,growth inhibition,[5]; at 33.0 µM,7%
same,growth inhibition,[5]; [18],19%
same,growth inhibition,[5]; at 50.0 µM,-34.1%
same,growth inhibition,[5]; at 100.0 µM,8%
same,growth inhibition,[6]; at 1.2 µM,-3%
same,growth inhibition,[6]; at 3.7 µM,-3%
same,growth inhibition,[6]; [17],17%
same,growth inhibition,[6]; at 11.0 µM,0%
same,growth inhibition,[6]; at 33.0 µM,-3%
same,growth inhibition,[6]; [18],5%
same,growth inhibition,[6]; at 50.0 µM,-36.9%
same,growth inhibition,[6]; at 100.0 µM,1%
same,growth inhibition,[7]; at 1.2 µM,-1%
same,growth inhibition,[7]; at 3.7 µM,0%
same,growth inhibition,[7]; at 11.0 µM,-2%
same,growth inhibition,[7]; at 33.0 µM,-2%
same,growth inhibition,[7]; at 100.0 µM,1%
same,growth inhibition,[8]; [17],-14%
same,growth inhibition,[8]; [18],6%
same,growth inhibition,[8]; at 50.0 µM,-30.8%
same,growth inhibition,[9]; at 1.2 µM,-10%
same,growth inhibition,[9]; at 3.7 µM,-3%
same,growth inhibition,[9]; at 11.0 µM,7%
same,growth inhibition,[9]; at 33.0 µM,-1%
same,growth inhibition,[9]; at 100.0 µM,-6%
same,growth inhibition,[10]; [17],41%
same,growth inhibition,[10]; [18],-23%
same,growth inhibition,[10]; at 50.0 µM,26.1%
same,growth inhibition,[11]; at 1.2 µM,2%
same,growth inhibition,[11]; at 3.7 µM,-1%
same,growth inhibition,[11]; [17],-20%
same,growth inhibition,[11]; at 11.0 µM,2%
same,growth inhibition,[11]; at 33.0 µM,0%
same,growth inhibition,[11]; [18],-8%
same,growth inhibition,[11]; at 50.0 µM,-42.2%
same,growth inhibition,[11]; at 100.0 µM,-3%
same,growth inhibition,[12]; at 1.2 µM,-2%
same,growth inhibition,[12]; at 3.7 µM,-2%
same,growth inhibition,[12]; at 11.0 µM,-2%
same,growth inhibition,[12]; at 33.0 µM,-2%
same,growth inhibition,[12]; at 100.0 µM,-3%
same,growth inhibition,[13]; at 1.2 µM,2%
same,growth inhibition,[13]; at 3.7 µM,3%
same,growth inhibition,[13]; at 11.0 µM,0%
same,growth inhibition,[13]; at 33.0 µM,8%
same,growth inhibition,[13]; at 100.0 µM,12%
same,growth inhibition,[14]; at 1.2 µM,0%
same,growth inhibition,[14]; at 3.7 µM,-3%
same,growth inhibition,[14]; at 11.0 µM,-2%
same,growth inhibition,[14]; at 33.0 µM,-1%
same,growth inhibition,[14]; at 100.0 µM,-1%
same,growth inhibition,[15]; [17],9%
same,growth inhibition,[15]; [18],1%
same,growth inhibition,[15]; at 50.0 µM,-18.3%
same,growth inhibition,[16]; at 1.2 µM,-4%
same,growth inhibition,[16]; at 3.7 µM,-5%
same,growth inhibition,[16]; at 11.0 µM,1%
same,growth inhibition,[16]; at 33.0 µM,7%
same,growth inhibition,[16]; at 100.0 µM,7%
[N-]=N[N+]#I1OC(C(F)(F)F)(C(F)(F)F)c2ccccc21,growth inhibition,[1]; at 1.2 µM,44%
same,growth inhibition,[1]; at 3.7 µM,82% (active)
same,growth inhibition,[1]; at 11.0 µM,97% (active)
same,growth inhibition,[1]; at 33.0 µM,99% (active)
same,growth inhibition,[1]; at 100.0 µM,100% (active)
same,growth inhibition,[2]; at 1.2 µM,17%
same,growth inhibition,[2]; at 3.7 µM,84% (active)
same,growth inhibition,[2]; at 11.0 µM,99% (active)
same,growth inhibition,[2]; at 33.0 µM,99% (active)
same,growth inhibition,[2]; at 100.0 µM,99% (active)
same,growth inhibition,[3]; at 1.2 µM,3%
same,growth inhibition,[3]; at 3.7 µM,13%
same,growth inhibition,[3]; at 11.0 µM,42%
same,growth inhibition,[3]; at 33.0 µM,93% (active)
same,growth inhibition,[3]; at 100.0 µM,99% (active)
same,growth inhibition,[4]; at 1.2 µM,38%
same,growth inhibition,[4]; at 3.7 µM,88% (active)
same,growth inhibition,[4]; at 11.0 µM,99% (active)
same,growth inhibition,[4]; at 33.0 µM,100% (active)
same,growth inhibition,[4]; at 100.0 µM,100% (active)
same,growth inhibition,[5]; at 1.2 µM,58%
same,growth inhibition,[5]; at 3.7 µM,90% (active)
same,growth inhibition,[5]; [17],7%
same,growth inhibition,[5]; at 11.0 µM,97% (active)
same,growth inhibition,[5]; at 33.0 µM,100% (active)
same,growth inhibition,[5]; [18],99% (active)
same,growth inhibition,[5]; at 50.0 µM,91.7% (active)
same,growth inhibition,[5]; at 100.0 µM,100% (active)
same,growth inhibition,[6]; at 1.2 µM,45%
same,growth inhibition,[6]; at 3.7 µM,91% (active)
same,growth inhibition,[6]; [17],2%
same,growth inhibition,[6]; at 11.0 µM,99% (active)
same,growth inhibition,[6]; at 33.0 µM,100% (active)
same,growth inhibition,[6]; [18],99% (active)
same,growth inhibition,[6]; at 50.0 µM,93.7% (active)
same,growth inhibition,[6]; at 100.0 µM,99% (active)
same,growth inhibition,[7]; at 1.2 µM,27%
same,growth inhibition,[7]; at 3.7 µM,90% (active)
same,growth inhibition,[7]; at 11.0 µM,99% (active)
same,growth inhibition,[7]; at 33.0 µM,100% (active)
same,growth inhibition,[7]; at 100.0 µM,99% (active)
same,growth inhibition,[8]; [17],81% (active)
same,growth inhibition,[8]; [18],98% (active)
same,growth inhibition,[8]; at 50.0 µM,92.8% (active)
same,growth inhibition,[9]; at 1.2 µM,40%
same,growth inhibition,[9]; at 3.7 µM,81% (active)
same,growth inhibition,[9]; at 11.0 µM,98% (active)
same,growth inhibition,[9]; at 33.0 µM,99% (active)
same,growth inhibition,[9]; at 100.0 µM,98% (active)
same,growth inhibition,[10]; [17],47%
same,growth inhibition,[10]; [18],98% (active)
same,growth inhibition,[10]; at 50.0 µM,92% (active)
same,growth inhibition,[11]; at 1.2 µM,28%
same,growth inhibition,[11]; at 3.7 µM,83% (active)
same,growth inhibition,[11]; [17],91% (active)
same,growth inhibition,[11]; at 11.0 µM,99% (active)
same,growth inhibition,[11]; at 33.0 µM,100% (active)
same,growth inhibition,[11]; [18],98% (active)
same,growth inhibition,[11]; at 50.0 µM,92.8% (active)
same,growth inhibition,[11]; at 100.0 µM,97% (active)
same,growth inhibition,[12]; at 1.2 µM,18%
same,growth inhibition,[12]; at 3.7 µM,76% (active)
same,growth inhibition,[12]; at 11.0 µM,98% (active)
same,growth inhibition,[12]; at 33.0 µM,99% (active)
same,growth inhibition,[12]; at 100.0 µM,99% (active)
same,growth inhibition,[13]; at 1.2 µM,53%
same,growth inhibition,[13]; at 3.7 µM,90% (active)
same,growth inhibition,[13]; at 11.0 µM,98% (active)
same,growth inhibition,[13]; at 33.0 µM,99% (active)
same,growth inhibition,[13]; at 100.0 µM,99% (active)
same,growth inhibition,[14]; at 1.2 µM,41%
same,growth inhibition,[14]; at 3.7 µM,89% (active)
same,growth inhibition,[14]; at 11.0 µM,98% (active)
same,growth inhibition,[14]; at 33.0 µM,99% (active)
same,growth inhibition,[14]; at 100.0 µM,99% (active)
same,growth inhibition,[15]; [17],34%
same,growth inhibition,[15]; [18],99% (active)
same,growth inhibition,[15]; at 50.0 µM,92% (active)
same,growth inhibition,[16]; at 1.2 µM,62%
same,growth inhibition,[16]; at 3.7 µM,89% (active)
same,growth inhibition,[16]; at 11.0 µM,98% (active)
same,growth inhibition,[16]; at 33.0 µM,99% (active)
same,growth inhibition,[16]; at 100.0 µM,99% (active)

# From PubChem BioAssay (NCI)
